Test results published in the supplement of paper PMC6555819.

Tests used:
Assay in all cases: PBM binding z-score (relative to random genomic background probes); higher = stronger binding; sequences stand for … in GC…GCGATTGACAGCGTAGAATGAAGG
[1] = tested on: RARb homodimer (NR concentration 270 nM)
Outline: (§1)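 Custom Agilent 4×180K protein-binding microarrays carried double-stranded probes, each with a 34-nt variable region. These regions held direct-repeat seeds, single-nucleotide variants, half-site ablations and random human genomic background sequences. Ligand-free nuclear receptor dimers were incubated on the arrays for 1 h, antibodies against each partner (one per run) detected binding, and scanned fluorescence was regression-normalized. Binding z-scores take the random background probes as reference.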

[2] = tested on: RARg:RXRa (NR concentration 270 nM, RXRa partner concentration 90 nM)
Outline: as §1

[3] = tested on: RARg homodimer (NR concentration 270 nM)
Outline: as §1

[4] = tested on: RXRa DBDmut IVT, anti-RXR (DBD mutation: RXRa K156A/R161A, NR concentration 90 nM)
Outline: as §1

[5] = tested on: RXRa homodimer (NR concentration 180 nM)
Outline: as §1

[6] = tested on: THRa:RXRa (NR concentration 90 nM, RXRa partner concentration 90 nM)
Outline: as §1

[7] = tested on: THRa homodimer (NR concentration 90 nM)
Outline: as §1

[8] = tested on: VDR homodimer (NR concentration 270 nM)
Outline: as §1

Row | Sequence | PBM binding z-score [1] | PBM binding z-score [2] | PBM binding z-score [3] | PBM binding z-score [4] | PBM binding z-score [5] | PBM binding z-score [6] | PBM binding z-score [7] | PBM binding z-score [8]
1 | TCTCGGAGGACACGAAGGTCAGAACTTTCCAGAG | 3.24 | 2.59 | 3.24 | 1.26 | 1.51 | 2.69 | 1.15 | 1.45
2 | CCTACTGGGCCATCAGATCATTGATATCAACGTT | -0.087 | 0.0829 | 0.48 | 0.0432 | -0.148 | -0.114 | -0.322 | 0.0449
3 | AGAATGAGGTTACAAAAGATCAGGGAAACGCTTG | 0.449 | 1.86 | 1.58 | 1.16 | 2.44 | 2.6 | -0.0281 | 0.342
4 | TAGCCTAGGTCATTCAGGGGCCTGTATAGAAAGC | 2.65 | 4.31 | 4.02 | 1.75 | 2.48 | 3.54 | 0.286 | 1.04
5 | ATCTCTAGGTAAAGTTCACTGAAAGATCGATAGA | 3.34 | 3.14 | 3.42 | 2.2 | 2.82 | 1.95 | 0.46 | 3.79
6 | ATGTGTAGGTTAGCTGGGGTCATTCAGACTAGGC | 3.72 | 4.37 | 3.19 | 2.08 | 5.51 | 5.15 | 3.53 | 5.92
7 | GCTAGCAGGCCATTTGGGACACTCAATGACGGGC | -0.366 | -0.267 | 0.308 | -0.237 | -0.122 | 0.63 | -0.00643 | -0.65
